Values without a mark were called inactive. Calls of active or inactive are those of the source. How the calls were made is not given here. Where only a bound is given, the exact number is not on record here.
Potency means the concentration at half of the fitted maximal effect.

For this experiment, the system named is HIV-1 nucleocapsid protein NCp7 (binding to TG oligonucleotide). Nature of the experiment: HIV Nucleocapsid (AID 346).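 Further: potency is for inhibitors that block NC binding and lower polarization.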 The note with it: HIV-1 NC / fluorescein-TGTGTGTG probe, fluorescence polarization. In a few lines: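 Fluorescence polarization binding of 100 nM HIV-1 NC to 10 nM fluorescein-labelled TG4xF oligonucleotide. Buffer was Hepes pH 7.5 with 250mM NaCl, 1uM ZnCl2, TCEP and 2-mercaptoethanol. Compounds were incubated 1 hr at room temperature before the read.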
Take `O=C(c1ccco1)N1CCC2(CCN(Cc3nccs3)CC2)CC1`: the Potency is greater than 20 µM.
Under `N#Cc1ccc(CN2CC[C@@]3(CCCN(C(=O)c4ccncc4)C3)C2)cc1` stands greater than 20 µM; under `COc1ccc(CNc2ncncc2-c2ccccc2OC)c(OC)c1`, greater than 20 µM.
Then `COc1ccccc1-c1nc(NCCNC(C)=O)c2ccccc2n1`, with greater than 20 µM.
Under `COc1ccc(NC(=O)N2CCCC3(CCNCC3)C2)cc1` stands greater than 20 µM; under `CN(C)Cc1ccccc1-c1cc(NC2CC2)ncn1`, greater than 20 µM; under `CC(C)CN1CCC2(CC1)CCN(C(=O)c1ccco1)CC2`, greater than 20 µM.
Regarding `O=C(c1ccncc1)N1CCC2(CC1)CCN(c1cccc(-c3ccccc3)c1)CC2`, the Potency was greater than 20 µM.
Under `COc1ccccc1CNc1ncnc2ccc(-c3ccoc3)cc12` stands greater than 20 µM.
Then `CN(C)c1ncc2ncc(=O)n(C[C@H]3CCCO3)c2n1`, with greater than 20 µM; and `N#Cc1ccc(CN2CC[C@@]3(CCCN(C(=O)c4ccco4)C3)C2)cc1`, with greater than 20 µM.
Under `COC(=O)N1CCC2(CC1)CN(c1cccc(-c3ccccc3)c1)C2` stands greater than 20 µM; under `COCCNc1nc(-c2ccccc2OC)nc2ccccc12`, greater than 20 µM; under `CNc1ccnc(-c2ccccc2CN(C)C)n1`, greater than 20 µM.
Turning to `COc1cccc(Cn2c(=O)c(-c3cccc(C#N)c3)nc3cnc(Nc4ccccc4)nc32)c1`, the Potency is 0.198 µM (active).
Take `COc1ccccc1CNc1cc(-c2cccc(C#N)c2)ncn1`: the Potency is greater than 20 µM.
As to `Cc1cnc(CNc2ncnc3ccc(-c4cccc(C#N)c4)cc23)cn1`, the Potency is greater than 20 µM.
Take `COc1cccc(-c2nccc(NCc3cccnc3)n2)c1`: the Potency is greater than 20 µM.
Then `COc1cccc(-c2nc(NCc3ccccc3)c3ccccc3n2)c1`, with greater than 20 µM; and `COc1cccc(Cn2c(=O)cnc3cnc(Oc4ccccc4)nc32)c1`, with greater than 4 µM; and `CS(=O)(=O)Nc1cccc(-c2ccc3ncnc(Nc4ccccc4)c3c2)c1`, with greater than 20 µM.
Then `COc1ccccc1-c1nc(NCCN2CCOCC2)c2ccccc2n1`, with greater than 20 µM; and `O=C(c1cccc(F)c1)N1CCC[C@@]2(CCN(c3ccccc3)C2)C1`, with greater than 20 µM; and `COc1cccc(Nc2ncc3nc(-c4cccs4)c(=O)n(Cc4cccs4)c3n2)c1`, with greater than 20 µM.

(Values after PubChem BioAssay (NCATS).)
